Eleven compounds from PubChem BioAssay AID2017 (National Center for Advancing Translational Sciences (NCATS), 2009) can be followed below.

Each structure is given as a SMILES string. Inconclusive results are not listed. Unmarked numbers belong to inactive results. Calls come from the whole dose curve; as a rule, active = well fitted curve in the direction sought with a large enough effect; inconclusive = small, poorly fitted or top-dose-only effect, or another doubt; inactive = no such curve, though single readings can be large or run the other way.

The assay deals with 4-diphosphocytidyl-2-C-methyl-D-erythritol kinase IspE (bacterial, species not stated). Nature of the assay: Confirmatory Assay for Inhibitors of Human Galactokinase (GALK): CDP-Me assay counterscreen. To be noted: ATP depletion, Kinase-Glo luminescence; series mostly up to 115 µM; activity change, negative = inhibition: at the top concentration. The procedure, abridged: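 Luminescent read-out of ATP remaining (Kinase-Glo Plus) after 1 h at room temperature. Reaction: 0.25 ug/mL CDP-Me kinase, ATP 15 uM, CDP-ME 30 uM, HEPES pH8.0 buffer containing MgCl2, KCl, DTT and BSA.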
With `COc1ccc2cc(C(N)=O)c(=Nc3ccc(C)cc3)oc2c1`, the “activity change, negative = inhibition” value was -0.694%.

For `O=C1C(Cl)=C(N2CCC(C(=O)O)CC2)C(=O)c2ccccc21`, the “activity change, negative = inhibition” value is -7.29%.

For the compound `O=C1/C(=C\c2cc(Cl)c(O)c(Cl)c2)SC(=S)N1Cc1ccccc1`, the “activity change, negative = inhibition” value was 3.14%.

As to `O=C(NCCc1ccccc1)c1ccc2c(=O)[nH]c3c(C(=O)NCC4CCCO4)sc(=S)n3c2c1` (stereo unspecified), the “activity change, negative = inhibition” value was -12.4%.

On to `O=C1C(C2=C(O)c3ccccc3C2=O)=Nc2ccccc21`, for which the “activity change, negative = inhibition” value is -6.72%.

Take `COc1ccc(-n2nnc3c(=O)n(CC(=O)N4CCC(C)CC4)cnc32)cc1`: the “activity change, negative = inhibition” value is 1.87%.

Take `CC1=NN(c2ccccc2)C(=O)/C1=C/c1c(O)n(-c2ccc(F)c(Cl)c2)[nH]c1=O`: the “activity change, negative = inhibition” value was -6.6%.

On to `Cc1nc(NS(=O)(=O)c2ccc(Cl)s2)c2c3c(sc2n1)CCCC3`, for which the “activity change, negative = inhibition” value was 1.29%.

With `COc1ccc(C/C(O)=C(\C#N)c2nc3ccccc3s2)cc1`, the “activity change, negative = inhibition” value is -4.02%.

As for `CCOC(=O)c1c(C)[nH]c2c1-c1ccccc1C(=O)C2=O`, the “activity change, negative = inhibition” value is -7.25%.

For `Cc1snc(S(=O)(=O)/C(C#N)=N/Nc2cccc(C(F)(F)F)c2)c1C#N`, the “activity change, negative = inhibition” value is -2.05%.
